Experimental findings from the supplement of paper PMC10849652 are described below.

Common to all, as to assay: log2 fold change, soluble protein after heating vs DMSO (PISA); higher = thermal stabilisation; K562 cells, 10 uM, 30 min; active = over 0.2 and 3.5 SD of the protein, either way, in both replicates (recomputed)
Compound in assay [1]: CC1=C(C=C(C=C1)NC(=O)C2=CC(=CC=C2)C(C)(C)C#N)NC3=CC4=C(C=C3)N=CN(C4=O)C
Summed up:
(§1)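 K562 cells at 2×10^6 cells/mL were exposed to 10 μM compound for 30 min, then aliquots were heated for 3 min across 48°C-58°C, pooled, and extracted in PBS containing 0.5% NP-40 at 4°C. The supernatant after 21,000xg for 90 min was taken as soluble protein and measured by TMTpro 16plex LC-MS/MS with channel sums equalised. Thermal stability is reported relative to control samples, with values from duplicates. Fold changes are given on a log2 scale.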

Compound in assay [2]: CC1=C(C=C(C=C1)NC(=O)C2=CC(=CC=C2)N(C)C)NC(=O)C3=CC=C(C=C3)O
Summed up:
as §1

Compound in assay [3]: CC1=CC=C(C=C1)SC2=C3C=C(SC3=CN=C2)C(=O)N
Summed up:
as §1

Compound in assay [4]: CC1=NC(=CC=C1)C2=C(N=C(N2)C(C)(C)C)C3=CC4=NC=CN=C4C=C3
Summed up:
as §1

Compound in another assay: CCCCN(Cc1ccc(C(=O)NO)cc1)C(=O)Nc1ccccc1 [Nexturastat A]
Summed up: as §1

Compound in another assay: CCCS(=O)(=O)Nc1ccc(F)c(C(=O)c2c[nH]c3ncc(-c4ccc(Cl)cc4)cc23)c1F [vemurafenib]
Summed up:
as §1

Compound in assay [5]: CCCS(=O)(=O)Nc1ccc(F)c(C(=O)c2c[nH]c3ncc(Cl)cc23)c1F
Summed up: as §1

Compound in assay [6]: CCCc1cc(C)[nH]c(=O)c1CNC(=O)c1cc(-c2ccnc(N3CCN(C)CC3)c2)cc2c1cnn2C(C)C
Summed up: as §1

Compound in the next assay: CCN(CC)Cc1ccc2cc(COC(=O)Nc3ccc(C(=O)NO)cc3)ccc2c1 [givinostat]
Summed up:
as §1

Compound in another assay: CCN(CCCOc1ccc2c(Nc3cc(CC(=O)Nc4cccc(F)c4)[nH]n3)ncnc2c1)CCOP(=O)(O)O [barasertib]
Summed up:
as §1

The full data set covers some 7,900 targets. This sample favours those with a hit. About 0.6% of all pairs of compound and target were hits. Values without a mark were called inactive.

Sequence of UniProt Q96LJ8 (Q96LJ8 whole entry, looked up): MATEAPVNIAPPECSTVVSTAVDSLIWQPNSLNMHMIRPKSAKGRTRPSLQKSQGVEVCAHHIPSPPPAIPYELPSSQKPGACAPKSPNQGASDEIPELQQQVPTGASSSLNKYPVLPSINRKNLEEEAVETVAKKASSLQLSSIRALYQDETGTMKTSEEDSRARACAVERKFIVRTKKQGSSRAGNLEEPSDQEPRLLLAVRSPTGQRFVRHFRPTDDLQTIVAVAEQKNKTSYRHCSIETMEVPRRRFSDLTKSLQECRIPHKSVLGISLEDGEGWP
Sequence of UniProt O75674 (O75674 whole entry, looked up): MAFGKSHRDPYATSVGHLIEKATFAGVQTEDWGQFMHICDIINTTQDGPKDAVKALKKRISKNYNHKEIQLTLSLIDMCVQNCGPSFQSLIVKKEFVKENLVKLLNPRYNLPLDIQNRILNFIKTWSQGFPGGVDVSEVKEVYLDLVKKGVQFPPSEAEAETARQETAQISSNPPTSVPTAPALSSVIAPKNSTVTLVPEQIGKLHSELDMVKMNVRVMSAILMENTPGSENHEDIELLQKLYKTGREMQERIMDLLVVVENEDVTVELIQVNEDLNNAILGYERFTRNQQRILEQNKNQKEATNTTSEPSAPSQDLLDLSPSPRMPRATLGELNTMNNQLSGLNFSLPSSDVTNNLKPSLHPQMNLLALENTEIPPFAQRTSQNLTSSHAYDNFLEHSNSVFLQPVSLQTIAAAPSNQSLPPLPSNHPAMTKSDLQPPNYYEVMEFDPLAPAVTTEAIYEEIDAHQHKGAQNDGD
Sequence of UniProt Q9Y385 (Q9Y385 whole entry, looked up): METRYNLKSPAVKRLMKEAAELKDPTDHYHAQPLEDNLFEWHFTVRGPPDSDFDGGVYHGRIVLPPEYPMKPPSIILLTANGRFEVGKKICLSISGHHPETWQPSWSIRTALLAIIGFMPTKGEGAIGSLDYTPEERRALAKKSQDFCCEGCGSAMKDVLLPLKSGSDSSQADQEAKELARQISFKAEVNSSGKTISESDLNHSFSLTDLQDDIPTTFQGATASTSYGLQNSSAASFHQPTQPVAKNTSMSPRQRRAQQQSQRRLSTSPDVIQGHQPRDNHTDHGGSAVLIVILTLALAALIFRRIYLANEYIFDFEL
Sequence of UniProt Q8IY95 (Q8IY95 whole entry, looked up): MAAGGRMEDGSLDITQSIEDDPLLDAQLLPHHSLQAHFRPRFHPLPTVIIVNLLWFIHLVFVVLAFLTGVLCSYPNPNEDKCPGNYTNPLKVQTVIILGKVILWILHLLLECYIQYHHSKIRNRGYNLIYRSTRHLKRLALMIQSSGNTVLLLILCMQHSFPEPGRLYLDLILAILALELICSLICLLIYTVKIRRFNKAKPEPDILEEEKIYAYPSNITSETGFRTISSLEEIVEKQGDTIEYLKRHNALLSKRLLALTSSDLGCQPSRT
Sequence of UniProt Q9NX01 (Q9NX01 whole entry, looked up): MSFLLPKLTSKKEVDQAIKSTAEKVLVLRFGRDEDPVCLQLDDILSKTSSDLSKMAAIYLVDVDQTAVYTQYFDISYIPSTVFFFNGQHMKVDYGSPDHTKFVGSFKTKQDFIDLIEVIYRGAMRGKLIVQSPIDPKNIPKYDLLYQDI
Sequence of UniProt Q15642 (Q15642 whole entry, looked up): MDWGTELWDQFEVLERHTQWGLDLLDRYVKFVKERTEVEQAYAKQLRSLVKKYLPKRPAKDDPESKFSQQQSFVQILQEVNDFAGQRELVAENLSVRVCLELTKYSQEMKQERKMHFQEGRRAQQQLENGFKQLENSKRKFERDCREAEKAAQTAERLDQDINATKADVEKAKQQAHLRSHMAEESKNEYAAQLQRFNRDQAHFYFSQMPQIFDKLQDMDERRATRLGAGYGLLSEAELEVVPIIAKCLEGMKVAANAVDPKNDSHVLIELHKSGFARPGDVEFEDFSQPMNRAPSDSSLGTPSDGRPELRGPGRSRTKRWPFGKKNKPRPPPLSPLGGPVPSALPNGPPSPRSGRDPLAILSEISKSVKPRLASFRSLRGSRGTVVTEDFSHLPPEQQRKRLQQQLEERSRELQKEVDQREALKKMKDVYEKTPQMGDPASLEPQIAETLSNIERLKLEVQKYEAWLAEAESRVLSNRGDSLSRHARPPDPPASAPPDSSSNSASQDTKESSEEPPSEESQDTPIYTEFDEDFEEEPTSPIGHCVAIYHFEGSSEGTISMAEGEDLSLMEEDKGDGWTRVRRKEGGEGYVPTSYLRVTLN
Sequence of UniProt P07951 (P07951 whole entry, looked up): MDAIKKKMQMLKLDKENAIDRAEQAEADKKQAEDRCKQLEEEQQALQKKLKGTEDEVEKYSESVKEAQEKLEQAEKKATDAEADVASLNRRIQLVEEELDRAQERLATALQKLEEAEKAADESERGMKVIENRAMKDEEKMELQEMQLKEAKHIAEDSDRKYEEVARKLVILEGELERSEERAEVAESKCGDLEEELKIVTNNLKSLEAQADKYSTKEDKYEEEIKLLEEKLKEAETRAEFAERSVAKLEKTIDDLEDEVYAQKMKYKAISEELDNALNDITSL
Sequence of UniProt Q9BXJ8 (Q9BXJ8 whole entry, looked up): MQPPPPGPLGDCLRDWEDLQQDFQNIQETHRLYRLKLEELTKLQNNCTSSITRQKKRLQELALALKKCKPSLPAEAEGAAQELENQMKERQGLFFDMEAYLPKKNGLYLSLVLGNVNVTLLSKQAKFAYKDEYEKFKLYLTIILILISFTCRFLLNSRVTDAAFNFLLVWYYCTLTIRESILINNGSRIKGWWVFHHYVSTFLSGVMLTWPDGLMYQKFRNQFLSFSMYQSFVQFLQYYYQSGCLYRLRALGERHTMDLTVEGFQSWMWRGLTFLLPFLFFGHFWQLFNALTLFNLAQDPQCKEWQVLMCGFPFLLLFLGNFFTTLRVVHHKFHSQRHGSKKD
Sequence of UniProt Q9BUB7 (Q9BUB7 whole entry, looked up): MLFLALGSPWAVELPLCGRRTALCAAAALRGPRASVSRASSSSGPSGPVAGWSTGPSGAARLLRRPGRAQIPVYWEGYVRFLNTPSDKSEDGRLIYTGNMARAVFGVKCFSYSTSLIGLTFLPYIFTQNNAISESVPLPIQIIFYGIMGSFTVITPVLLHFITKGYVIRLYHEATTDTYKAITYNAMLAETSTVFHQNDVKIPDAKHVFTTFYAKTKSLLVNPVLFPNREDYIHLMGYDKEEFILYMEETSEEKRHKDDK
Sequence of UniProt O75717 (O75717 whole entry, looked up): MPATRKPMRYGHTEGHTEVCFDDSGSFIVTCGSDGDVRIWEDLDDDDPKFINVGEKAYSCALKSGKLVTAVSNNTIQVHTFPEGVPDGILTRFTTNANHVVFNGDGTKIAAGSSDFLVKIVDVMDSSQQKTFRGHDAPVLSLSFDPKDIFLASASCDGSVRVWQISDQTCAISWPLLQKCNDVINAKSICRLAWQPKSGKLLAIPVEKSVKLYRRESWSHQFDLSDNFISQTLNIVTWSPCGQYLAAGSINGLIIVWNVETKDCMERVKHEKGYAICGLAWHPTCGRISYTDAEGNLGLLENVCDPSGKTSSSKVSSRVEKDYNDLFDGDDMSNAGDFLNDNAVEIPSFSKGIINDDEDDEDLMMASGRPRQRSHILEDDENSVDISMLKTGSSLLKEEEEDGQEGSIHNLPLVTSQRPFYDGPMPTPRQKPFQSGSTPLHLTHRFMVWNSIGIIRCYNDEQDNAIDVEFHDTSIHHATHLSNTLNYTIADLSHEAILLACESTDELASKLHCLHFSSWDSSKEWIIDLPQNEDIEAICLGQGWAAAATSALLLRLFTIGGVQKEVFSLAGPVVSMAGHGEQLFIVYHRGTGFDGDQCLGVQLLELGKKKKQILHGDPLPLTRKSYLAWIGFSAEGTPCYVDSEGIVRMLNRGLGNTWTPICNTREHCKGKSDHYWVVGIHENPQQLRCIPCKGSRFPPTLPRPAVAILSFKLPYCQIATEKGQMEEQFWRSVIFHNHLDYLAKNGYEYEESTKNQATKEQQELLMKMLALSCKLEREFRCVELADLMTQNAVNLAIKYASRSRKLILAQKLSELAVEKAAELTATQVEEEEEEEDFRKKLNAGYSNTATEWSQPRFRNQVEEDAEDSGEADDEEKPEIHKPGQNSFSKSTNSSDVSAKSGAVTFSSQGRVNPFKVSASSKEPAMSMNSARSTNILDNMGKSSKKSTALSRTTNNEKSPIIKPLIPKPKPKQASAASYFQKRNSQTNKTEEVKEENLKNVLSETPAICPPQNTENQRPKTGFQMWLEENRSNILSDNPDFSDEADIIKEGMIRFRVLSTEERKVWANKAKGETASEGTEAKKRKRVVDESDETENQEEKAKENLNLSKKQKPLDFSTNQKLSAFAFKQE
Sequence of UniProt O43617 (O43617 whole entry, looked up): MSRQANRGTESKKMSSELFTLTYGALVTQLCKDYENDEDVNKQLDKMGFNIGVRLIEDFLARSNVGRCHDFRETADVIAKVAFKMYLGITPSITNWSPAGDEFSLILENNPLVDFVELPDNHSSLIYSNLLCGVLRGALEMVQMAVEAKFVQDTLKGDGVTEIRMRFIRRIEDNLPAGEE

As to UBXN10 (UniProt Q96LJ8), the log2 fold change in assay [1] was 0.007; in assay [2], -0.026; in assay [3], -0.071; in assay [4], 0.037; with Nexturastat A, 0.107; with vemurafenib it was -0.264. The log2 fold change in assay [5] was -0.024; in assay [6], -0.115; with givinostat, 0.059; with barasertib, -0.068.

With TMEM120A (UniProt Q9BXJ8), the log2 fold change in [1] was 0.181; in [2], 0.007; in [3], 0.115; in assay [4] it was -0.004; with Nexturastat A it was -0.259; in the assay with vemurafenib, 0.06. The log2 fold change is 0.085 in assay [5], -0.007 in assay [6], 0.116 with givinostat and -0.006 in the assay with barasertib.

On to UBE2J1 (UniProt Q9Y385), for which the log2 fold change was -0.133 in assay [1]; -0.016 in assay [2]; 0.107 in [3]; 0.04 in assay [4]; -0.077 with Nexturastat A; -0.087 with vemurafenib. Further, the log2 fold change in assay [5] was -0.071; in [6], -0.262; with givinostat, 0.098; with barasertib it was -0.047.

Consider TRIP10 isoform 2 (UniProt Q15642), for which the log2 fold change in [1] is -0.068; in [2], -0.04; in assay [3], 0.019; in assay [4], 0.046; in the assay with Nexturastat A, 0.12; with vemurafenib, 0.026. Also, the log2 fold change is 0.177 in assay [5], 0.004 in [6], 0.01 with givinostat and 0.011 with barasertib.

Turning to WDHD1 (UniProt O75717), the log2 fold change in assay [1] is 0.057; in assay [2], -0.043; in assay [3], 0.013; in assay [4] it was 0.072; with Nexturastat A it was -0.053; in the assay with vemurafenib, 0.066. In addition, the log2 fold change is 0.095 in [5], 0.022 in [6], 0.053 with givinostat and 0.055 with barasertib.

TOM1L1 (UniProt O75674): the log2 fold change was -0.101 in [1]; 0.005 in assay [2]; 0.057 in [3]; 0.019 in assay [4]; -0.038 with Nexturastat A; 0.102 with vemurafenib. Besides, the log2 fold change in [5] was 0.015; in [6], -0.07; with givinostat it was 0.024; in the assay with barasertib it was 0.03.

As to TRAPPC3 (UniProt O43617), the log2 fold change is 0 in assay [1]; 0.023 in assay [2]; 0.061 in assay [3]; 0.042 in assay [4]; -0.218 (active) with Nexturastat A; 0.023 with vemurafenib. Besides, the log2 fold change is 0.01 in assay [5], -0.006 in [6], -0.051 in the assay with givinostat and 0.025 with barasertib.

As to WASHC5 (UniProt Q12768), the log2 fold change was -0.011 in assay [1]; -0.011 in assay [2]; 0 in assay [3]; -0.006 in assay [4]; 0.052 with Nexturastat A; 0.004 with vemurafenib. For the same target, the log2 fold change in [5] was 0.004; in [6] it was 0.065; in the assay with givinostat, 0.085; with barasertib, 0.077.

TMEM70 (UniProt Q9BUB7): the log2 fold change in assay [1] was 0.006; in assay [2], 0.051; in assay [3] it was 0.051; in assay [4], 0.005; in the assay with Nexturastat A, -0.012; in the assay with vemurafenib, -0.011. Also, the log2 fold change in assay [5] is 0.029; in assay [6] it was -0.053; in the assay with givinostat, -0.164; with barasertib, 0.047.

With TPM2 (UniProt P07951), the log2 fold change in [1] is 0.048; in [2] it was -0.019; in [3], -0.047; in assay [4], 0.212; in the assay with Nexturastat A, -0.138; with vemurafenib it was 0.03. Also, the log2 fold change in assay [5] was 0.001; in assay [6] it was 0.405; in the assay with givinostat, -0.011; with barasertib, 0.04.

As to TXNL4B (UniProt Q9NX01), the log2 fold change was -0.037 in assay [1]; -0.088 in assay [2]; -0.002 in assay [3]; -0.04 in assay [4]; 0.453 (active) with vemurafenib; 0.024 in [5]. Further, the log2 fold change in [6] is -0.06; with givinostat, 0.014; in the assay with barasertib, 0.306.

Regarding TMEM192 (UniProt Q8IY95), the log2 fold change in [1] is 0.013; in assay [2] it was -0.032; in assay [3], 0.026; in [4], -0.028; with Nexturastat A it was 0.004; in the assay with vemurafenib, -0.006. Besides, the log2 fold change in assay [5] is -0.026; in assay [6], -0.014; with givinostat, -0.038; with barasertib it was -0.005.

TPR (UniProt P12270): the log2 fold change is -0.001 in assay [1]; 0.023 in assay [2]; -0.069 in assay [3]; -0.047 in assay [4]; -0.048 with Nexturastat A; 0.031 with vemurafenib. The log2 fold change is 0.012 in assay [5], 0.003 in assay [6], -0.08 in the assay with givinostat and 0 with barasertib.

For the target WDR7 (UniProt Q9Y4E6), the log2 fold change was -0.029 in [1]; -0.008 in [2]; -0.016 in [3]; -0.025 in [4]; -0.216 in the assay with Nexturastat A; 0.091 with vemurafenib. The log2 fold change in assay [5] was 0.083; in assay [6], 0.202; in the assay with givinostat, 0.067; with barasertib, 0.03.

Turning to TMEM63B (UniProt Q5T3F8), the log2 fold change was 0.095 in assay [1]; 0.014 in assay [2]; 0.006 in assay [3]; 0.004 in assay [4]; 0.051 with Nexturastat A; 0.009 in the assay with vemurafenib. Also, the log2 fold change is -0.011 in [5], -0.044 in [6], 0.014 in the assay with givinostat and -0.038 with barasertib.
